From PubChem BioAssay
Active and inactive are the calls of the source. The rule behind the calls is not given here.

Target: Pantothenate synthetase (Mycobacterium tuberculosis (strain ATCC 25618 / H37Rv)) (UniProt P9WIL5)
Test: Coupled enzyme confirmation of inhibitors against recombinant Mtb PanC (AID 375);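 note: 0% = full reaction with vehicle and 100% = no enzyme background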
Conditions: coupled enzyme assay; at 10 µM, stronger effect = higher value

Pantothenate synthetase (Mycobacterium tuberculosis (strain ATCC 25618 / H37Rv)), sequence (P9WIL5 whole entry, looked up): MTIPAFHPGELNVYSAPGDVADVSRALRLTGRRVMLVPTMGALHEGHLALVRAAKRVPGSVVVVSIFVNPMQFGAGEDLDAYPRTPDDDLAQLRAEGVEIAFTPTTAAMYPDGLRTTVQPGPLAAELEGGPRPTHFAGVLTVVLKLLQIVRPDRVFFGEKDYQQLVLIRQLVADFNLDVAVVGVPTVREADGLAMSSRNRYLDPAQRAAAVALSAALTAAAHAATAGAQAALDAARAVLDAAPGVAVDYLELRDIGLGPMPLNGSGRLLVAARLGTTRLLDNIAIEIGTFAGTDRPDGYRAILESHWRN

Row | SMILES | inhibition
1 | COc1cccc(OC)c1C(=O)Nc1ccc(CN2CCCCC2)cc1 | 0% (inactive)
2 | CCCC(=O)NCCc1cc2c(C)ccc(C)c2[nH]c1=O | 0% (inactive)
3 | O=C1CC2CS(=O)(=O)CC2N1c1ccc(Oc2ccccc2)cc1 (configuration not stated) | 0% (inactive)
4 | COc1ccc(-c2noc(COc3ccc(Cl)c(C)c3)n2)cc1 | 0% (inactive)
5 | CC(C)CCNC(=O)C(C)N(Cc1ccc(F)cc1)C(=O)c1ccc(CN2CCCCC2)o1 (configuration not stated) | 1% (inactive)
6 | Cc1ccc(C)c(-c2nc3ccc(N)cc3[nH]2)c1 | 0% (inactive)
7 | COCCNC(=O)CN1CCN(C(c2ccccc2)c2ccccc2)CC1 | 2% (inactive)
8 | CCCN(CCC)C(=O)CC(c1ccc(F)cc1)c1ccco1 (configuration not stated) | 1% (inactive)
9 | COc1ccc(-n2c(Cc3cccn3C)nnc2SCC(N)=O)cc1 | 0% (inactive)
10 | Cc1ccc2c(c1)NC(=O)C(CC(=O)NCCCN1CCN(c3cc(Cl)ccc3C)CC1)O2 (configuration not stated) | 1% (inactive)
11 | CCOC(=O)N1CCC(NC(=O)C2CCCN2C(=O)OCc2ccccc2)CC1 (configuration not stated) | 5% (inactive)
12 | CN(C)C(=O)N1CCC(C(=O)NC2CCCCCCC2)CC1 | 0% (inactive)
13 | c1coc(CN(Cc2cccs2)Cc2nnnn2C2CCCCC2)c1 | 0% (inactive)
14 | CCc1cn([C@H]2C[C@H](O)[C@@H](CO)O2)c(=O)[nH]c1=O | 0% (inactive)
15 | O=C(O)CCN1C(=O)c2ccccc2C1=O | 6% (inactive)
16 | CN1C(=O)CSc2ccc(NC(=O)N3CCN(c4ccccn4)CC3)cc21 | 8% (inactive)
17 | O=C(NC1CCCC1)C(NS(=O)(=O)c1cccc2nsnc12)c1ccccc1 (configuration not stated) | 7% (inactive)
